Screening data from PubChem.
Only some compounds are listed: those with a hit (about 28% of all), similar ones and a draw of the others.
Mac1 fbg enh: CD11b/CD18-fibrinogen binding enhancement; P05107+P11215; K562 CD11b/CD18 adhesion to fibrinogen, ATPlite luminescence; activation, % at 10 µM; 93,000 tested, 0.07% active; AID 1499;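 active = 10 µM primary screen giving 50% or more activity, confirmed by 40% or more on retest at that dose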
CYP2C19 activ: increases human CYP2C19 enzyme activity; P33261; recombinant CYP2C19, luciferin-H EGE luminescence; active compounds read high; 0 = fully inhibited enzyme, 1 = untreated enzyme; activation factor at 5 µM; 96,000 tested, under 10 active;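 active = activation factor of at least 2 at 5 µM in the primary screen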
CD11b adhes inh: CD11b/CD18-fibrinogen binding inhibition; inhibition, % at 10 µM; 93,000 tested, 0.54% active; P05107+P11215; K562 CD11b/CD18 adhesion to fibrinogen, ATPlite luminescence; Mn2+ added to activate the integrin;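 active = primary inhibition of 50% or more at 10 µM, then 40% or more on retest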
CYP2C9 inhib: inhibitors of human CYP2C9; P11712; CYP2C9 Supersomes, luciferin-H conversion, luminescence; inhibition, % at 5 µM; 96,000 tested, 20% active; AID 777;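 active = blocking of liver enzyme CYP2C9 beyond about 50% at 5 µM, limit read from the data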
Target sequence (P11712 whole entry, looked up): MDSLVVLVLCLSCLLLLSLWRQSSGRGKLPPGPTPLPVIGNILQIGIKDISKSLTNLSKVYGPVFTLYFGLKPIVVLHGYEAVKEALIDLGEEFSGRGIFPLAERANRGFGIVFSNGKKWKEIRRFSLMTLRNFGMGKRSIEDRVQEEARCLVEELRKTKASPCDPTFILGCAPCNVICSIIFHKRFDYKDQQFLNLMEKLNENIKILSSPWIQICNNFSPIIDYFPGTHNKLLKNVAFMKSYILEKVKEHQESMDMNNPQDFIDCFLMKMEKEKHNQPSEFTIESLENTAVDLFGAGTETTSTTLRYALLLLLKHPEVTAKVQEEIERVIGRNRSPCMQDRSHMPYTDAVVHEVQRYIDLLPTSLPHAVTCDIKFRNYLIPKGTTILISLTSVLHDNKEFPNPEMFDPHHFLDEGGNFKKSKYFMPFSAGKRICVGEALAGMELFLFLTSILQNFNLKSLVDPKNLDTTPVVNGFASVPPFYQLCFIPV
CYP2C19 inh: blocks human cytochrome P450 2C19; CYP2C19 Supersomes, luciferin-H EGE luminescence, 30 min; 96,000 tested, 21% active; inhibition, % at 5 µM; P33261; AID 778;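 active = CYP2C19 inhibition above a set limit at 5 µM in the primary screen, cut at about 50% in these data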
CYP2C9 activ: increases human cytochrome P450 2C9 activity; P11712; recombinant CYP2C9, luciferin-H conversion, luminescence; active compounds read high; factor 1 = untreated enzyme, 0 = blocked; activation factor at 5 µM; 96,000 tested, 1.4% active; AID 1024;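 active = activation factor of 2 or more for CYP2C9 at a 5 µM dose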
Of the large screens only hits and unclear results are named; the others gave an inactive call.

COc1ccc(/C=N/NC(=O)c2ccc(Br)cc2)cc1Cn1cc(Cl)cn1	none (no result: CYP2C19 activ, CYP2C9 inhib, CYP2C19 inh, CYP2C9 activ)
O=C(c1cccn2c(=O)c3ccccc3nc12)N1CCN(c2ccccn2)CC1	CYP2C9 inhib 59
Cc1cc(N2CCOCC2)nc(-c2ccc([N+](=O)[O-])cc2)n1	none (no result: Mac1 fbg enh, CD11b adhes inh)
COc1ccccc1Oc1nc(-c2ccccc2)cc(C)c1S(C)(=O)=O	none
Cn1c(=O)c2ccccc2n(Cc2ccccc2F)c1=O	CYP2C19 inh 52
O=C(CCN1C(=O)c2ccncc2C1=O)NCc1ccc(Cl)cc1	none (no result: Mac1 fbg enh, CD11b adhes inh)
COc1ccc(-n2c(Cc3cccn3C)nnc2SCC(=O)Nc2ccc(C)c(Cl)c2)cc1	none
Cc1nc2c(-c3ccccc3)c(C)nn2c(C)c1CCC(=O)N1CCOCC1	none
CCN1C(=O)C2(C(C#N)=C(N)Oc3c2c(C)nn3-c2ccccc2)c2ccccc21 (stereo not drawn)	CYP2C9 inhib 79.4, CYP2C19 inh 60.7
COc1cc(S(=O)(=O)N2CCC(O)(c3cccc(C(F)(F)F)c3)CC2)ccc1-n1cnnn1	CYP2C9 inhib 64
COc1ccccc1NC(=O)CSc1nnnn1Cc1ccccc1	CYP2C19 inh 92
Cc1nn(C(C)C(=O)O)c2ccccc12 (stereo not drawn)	none
O=C(NC1CC2CCCC(C1)N2Cc1ccco1)NC12CC3CC(CC(C3)C1)C2 (stereo not drawn)	none
CC(=O)c1ccc(N2CCN(C(=O)COc3ccc(F)cc3)CC2)c(F)c1	CYP2C19 inh 53
O=C(Cc1cccs1)Nc1nnc(SCc2cccc3ccccc23)s1	none (no result: CYP2C19 activ, CYP2C9 inhib, CYP2C19 inh, CYP2C9 activ)
O=[N+]([O-])c1cccc(C=Nc2cc3c(cc2Br)OCCO3)c1	none (no result: CYP2C19 activ, CYP2C9 inhib, CYP2C19 inh, CYP2C9 activ)
COc1ccc2nc(NC(=O)C3CCCN3S(=O)(=O)c3ccc(C)cc3)sc2c1 (stereo not drawn)	CYP2C19 inh 67.9
O=C1c2ccccc2S(=O)(=O)N1CCOc1ccc(F)cc1	CYP2C9 inhib 63.4, CYP2C19 inh 99.4
O=C(CN1CCC(c2nc3ccccc3s2)CC1)NCc1cccs1	CD11b adhes inh 100
Cc1ccc(C(=O)NCc2ccc(Cl)cc2)o1	CYP2C19 inh 53
CC1=Nc2ccccc2N=C(NC(=O)CSc2nnnn2-c2ccccc2)C1c1ccccc1 (stereo not drawn)	CYP2C9 inhib 95, CYP2C19 inh 79
c1ccc(-c2nc3ccccc3s2)nc1	none
O=C(c1ccco1)N1CCN(C/C=C/c2ccccc2)CC1	none
N#Cc1cccc(NC(=O)CN2NS(=O)(=O)c3ccccc3C2=O)c1	none
CCCS(=O)(=O)N1CCCC(C(=O)NCCc2ccc(Cl)cc2)C1 (stereo not drawn)	CYP2C9 inhib 56
CCOc1ncccc1C(=O)OCC(=O)NCCc1ccc(OC)cc1	CYP2C9 inhib 58.2, CYP2C19 inh 81.3
CC(C)(C)n1nc2c(c1NC(=O)CCCc1ccccc1)CS(=O)C2 (stereo not drawn)	none
Cc1ccc(S(=O)(=O)/N=C2\C(=O)c3ccccc3C([O-])=C2n2cc[n+](CCC(C)C)c2)cc1	CYP2C9 inhib 52.6 (no result: Mac1 fbg enh, CD11b adhes inh)
CC(Sc1nc2ccccc2[nH]1)C(=O)O (stereo not drawn)	none
COc1ccc(C(CC(=O)O)NC(=O)c2cccs2)cc1 (stereo not drawn)	none
CCc1c(C)[nH]c2nc3ccccc3n2c1=O	none
CN(C)C(=O)c1ccc2c(c1[N+](=O)[O-])C(=O)c1ccccc1C2=O	none (no result: CYP2C19 activ, CYP2C9 inhib, CYP2C19 inh, CYP2C9 activ)
CCC(C)(C)n1nnnc1C(c1ccc(C)cc1)N1CCSCC1 (stereo not drawn)	none
Cc1nc(SCC(=O)c2cccs2)c2oc3ccccc3c2n1	CYP2C9 inhib 63.8
O=C(CSc1ncnc2nc[nH]c12)N1CCOCC1	none
O=C(COc1ccc(Br)cc1)NCc1ccccn1	CYP2C19 inh 65
CCOC(=O)c1cn(-c2nc(-c3ccc(Cl)c(Cl)c3)cs2)c2c(F)c(N3CCOCC3)c(F)cc2c1=O	Mac1 fbg enh 51.9
O=C(CSc1ncnc2c1oc1ccccc12)c1cccs1	none
CS(=O)(=O)N(CC(=O)NCc1ccc2c(c1)OCO2)Cc1ccccc1	CYP2C19 inh 62
